Experimental data as given in PubChem BioAssay (EPA / NIEHS).
Activity calls are given as the source filed them. How the source made its calls: active means hit-call score of the fitted dose curve at least 0.9, where 1 is the maximum; inactive means score below 0.9.

How the values were obtained:
Details in all cases: mRNA level, 48 h; actives raise or lower the signal
[1] = read-out: Early growth response protein 1 (EGR1) transcription factor, EGR1 (gene 1958); test: LTEA_HepaRG_EGR1: Life Technologies and Expression Analysis (LTEA) Assay for Early growth response protein 1 (EGR1) transcription factor using HepaRG (AID 2283490)
Summary of the method: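 EGR1 expression change in human HepaRG after 48 h chemical exposure, assessed by housekeeping-normalized qRT-PCR; concentration-response up to 100 uM, fitted in both directions against DMSO controls.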

[2] = read-out: Ezrin (EZR), EZR (gene 7430); test: LTEA_HepaRG_EZR: Life Technologies and Expression Analysis (LTEA) Assay for Ezrin (EZR) using HepaRG (AID 2283491)
Summary of the method: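 EZR transcript levels came from Fluidigm qRT-PCR and were normalized to three housekeeping genes after 48 h chemical exposure of HepaRG cells. Dosing used an 8-point half-log series with a 100 uM top concentration in 0.5% DMSO, tested in duplicate; both directions were fitted versus vehicle.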

[3] = read-out: Cytochrome P450 3A7 (Homo sapiens) (UniProt P24462); test: LTEA_HepaRG_CYP3A7: Life Technologies and Expression Analysis (LTEA) Assay for CYP3A7 using HepaRG (AID 2283492)
Summary of the method: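 qRT-PCR of CYP3A7 in HepaRG lysates after 48 h treatment; concentration-response (8 points, max 100 uM) analysed bidirectionally relative to 0.5% DMSO controls.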

CYP3A5 (gene 1577) = test: LTEA_HepaRG_CYP3A5: Life Technologies and Expression Analysis (LTEA) Assay for CYP3A5 using HepaRG (AID 2283493)
Summary of the method: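 Human HepaRG hepatic cells receive 48 h chemical treatment at eight concentrations (half-log steps from 100 uM) in 0.5% DMSO. Expression of CYP3A5 is quantified by Fluidigm qRT-PCR and normalized to three reference genes.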

[4] = read-out: Fatty Acid-Binding Protein 1 (FABP1), FABP1 (gene 2168); test: LTEA_HepaRG_FABP1: Life Technologies and Expression Analysis (LTEA) Assay for Fatty Acid-Binding Protein 1 (FABP1) using HepaRG (AID 2283494)
Summary of the method: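 Values reflect bidirectional concentration-response fitting of FABP1 mRNA change against 0.5% DMSO controls. Human HepaRG cultures received eight half-log doses (top 100 uM) for 48 h; expression quantified by TaqMan qRT-PCR with housekeeping-gene normalization.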

[5] = read-out: Cytochrome P450 4A22 (Homo sapiens) (UniProt Q5TCH4); test: LTEA_HepaRG_CYP4A22: Life Technologies and Expression Analysis (LTEA) Assay for Cytochrome P450 4A22 (CYP4A22) using HepaRG (AID 2283495)
Summary of the method: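 Concentration-response (8 points, max 100 uM, 0.5% DMSO) in human HepaRG liver cells after 48 h exposure. CYP4A22 mRNA by TaqMan qRT-PCR with housekeeping-gene normalization.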

[6] = read-out: Cytochrome P450 7A1 (Homo sapiens) (UniProt P22680); test: LTEA_HepaRG_CYP7A1: Life Technologies and Expression Analysis (LTEA) Assay for Cytochrome P450 7A1 (CYP7A1) using HepaRG (AID 2283496)
Summary of the method: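 HepaRG, 48 h exposure, 8-pt half-log series from 100 uM, 0.5% DMSO vehicle, duplicates. Readout: TaqMan qRT-PCR mRNA vs three housekeeping genes; bidirectional curve fit against DMSO baseline.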

[7] = read-out: Glutathione S-Transferase (GSTA2), GSTA2 (gene 2939); test: LTEA_HepaRG_GSTA2: Life Technologies and Expression Analysis (LTEA) Assay for Glutathione S-Transferase (GSTA2) using HepaRG (AID 2283497)
Summary of the method: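 Oxidative-stress marker GSTA2 is quantified by TaqMan qRT-PCR in HepaRG cultures treated 48 h across an eight-point range to 100 uM. Expression is normalized to endogenous controls and compared with 0.5% DMSO vehicle.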

[8] = read-out: Glutamate-cysteine ligase catalytic (GCLC), GCLC (gene 2729); test: LTEA_HepaRG_GCLC: Life Technologies and Expression Analysis (LTEA) Assay for Glutamate-cysteine ligase catalytic (GCLC) using HepaRG (AID 2283498)
Summary of the method: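 Oxidative-stress marker GCLC is measured as mRNA change in human HepaRG liver cells after 48 h chemical treatment in 0.5% DMSO, eight concentrations from 100 uM. Activity is fitted bidirectionally against vehicle.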

[9] = read-out: growth arrest and DNA damage 45 (GADD45G), GADD45G (gene 10912); test: LTEA_HepaRG_GADD45G: Life Technologies and Expression Analysis (LTEA) Assay for growth arrest and DNA damage 45 (GADD45G) using HepaRG (AID 2283499)
Summary of the method: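 Concentration-response in HepaRG: 48 h dosing, 0.5% DMSO, highest level 100 uM. GADD45G expression by qRT-PCR, normalised to endogenous controls; bidirectional fit to DMSO.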

Cytochrome P450 3A7 (Homo sapiens), sequence (P24462 whole entry, looked up): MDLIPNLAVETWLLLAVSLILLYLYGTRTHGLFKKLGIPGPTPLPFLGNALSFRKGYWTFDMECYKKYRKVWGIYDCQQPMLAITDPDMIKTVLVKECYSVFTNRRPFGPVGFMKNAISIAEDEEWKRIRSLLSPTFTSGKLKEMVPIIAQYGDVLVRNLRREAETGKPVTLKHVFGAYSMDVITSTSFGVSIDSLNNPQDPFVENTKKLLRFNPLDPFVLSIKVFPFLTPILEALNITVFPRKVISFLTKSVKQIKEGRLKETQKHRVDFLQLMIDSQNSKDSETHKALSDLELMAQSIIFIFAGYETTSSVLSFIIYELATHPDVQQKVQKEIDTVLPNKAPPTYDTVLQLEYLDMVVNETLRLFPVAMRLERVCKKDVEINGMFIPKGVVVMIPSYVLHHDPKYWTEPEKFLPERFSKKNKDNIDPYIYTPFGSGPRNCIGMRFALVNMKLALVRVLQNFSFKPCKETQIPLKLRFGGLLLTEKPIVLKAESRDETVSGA

SMILES	outcome [1]	outcome [2]	outcome [3]	outcome (CYP3A5 (gene 1577))	outcome [4]	outcome [5]	outcome [6]	outcome [7]	outcome [8]	outcome [9]	AC50 [4]	AC50 [5]	AC50 [3]	AC50 [6]	AC50 [8]	AC50 [9]	AC50 [1]	AC50 [7]
O=[N+]([O-])C(Br)(CO)CO	inactive	inactive	inactive	inactive	inactive	inactive	inactive	inactive	inactive	inactive								
OCCOCCO	inactive	inactive	inactive	inactive	inactive	inactive	inactive	inactive	inactive	inactive								
O=C(Oc1ccc(Br)cc1)N1CCN2CCC1CC2	inactive	inactive	inactive	inactive			inactive	inactive	inactive	inactive	31.6 µM (active)	40 µM (active)						
ClC1=C(Cl)[C@]2(Cl)[C@H]3[C@H]([C@@H]4C=C[C@H]3C4)[C@@]1(Cl)C2(Cl)Cl	inactive	inactive		inactive				inactive	inactive	inactive	6.01 µM (active)	29.1 µM (active)	8.45 µM (active)	19.4 µM (active)				
CN(C)c1ccccc1	inactive	inactive	inactive	inactive	inactive	inactive	inactive	inactive	inactive	inactive								
O=C(Nc1ccccc1)c1ccccc1I	inactive	inactive	inactive	inactive		inactive		inactive			21.7 µM (active)			28.9 µM (active)	29.2 µM (active)	10.3 µM (active)		
CCCSC(=O)N(CCC)CCC	inactive	inactive	inactive	inactive	inactive	inactive	inactive	inactive	inactive	inactive								
COc1cc(C=O)cc2c1[C@H](COC(N)=O)[C@]1(OC(C)=O)ON2C[C@H]2[C@@H]1N2C(C)=O		inactive	inactive	inactive							0.701 µM (active)	0.0669 µM (active)		0.417 µM (active)	0.312 µM (active)	21.8 µM (active)	88.8 µM (active)	1.06 µM (active)
N#CC(Br)Br	inactive	inactive	inactive	inactive	inactive	inactive	inactive	inactive	inactive	inactive								
COC(=O)c1ccccc1N	inactive	inactive	inactive	inactive	inactive	inactive	inactive	inactive	inactive	inactive								
CNC(=O)Oc1cccc2c1OC(C)(C)C2	inactive	inactive		inactive		inactive		inactive	inactive	inactive	3.45 µM (active)		7.32 µM (active)	9.92 µM (active)				
CN(C)[C@@H]1C(=O)C(C(N)=O)=C(O)[C@@]2(O)C(=O)C3=C(O)c4c(O)cccc4[C@@](C)(O)[C@H]3C[C@@H]12	inactive	inactive	inactive	inactive	inactive	inactive	inactive	inactive	inactive	inactive								
Cc1ccc([N+](=O)[O-])cc1	inactive	inactive	inactive	inactive		inactive		inactive	inactive	inactive	10 µM (active)			17.3 µM (active)				
Oc1ccc2ccc3cccc4ccc1c2c34	inactive	inactive	inactive	inactive	inactive	inactive		inactive	inactive	inactive				50 µM (active)				
C[N+](C)(C)CC1CO1 (stereo not given)	inactive	inactive	inactive	inactive	inactive	inactive	inactive	inactive	inactive	inactive								
CN(C)c1ccc(C(=O)c2ccc(N(C)C)cc2)cc1	inactive	inactive	inactive	inactive			inactive	inactive	inactive	inactive	50 µM (active)	50 µM (active)						
Nc1ccc(Cc2ccc(N)cc2)cc1	inactive	inactive		inactive	inactive	inactive	inactive	inactive	inactive	inactive			21.4 µM (active)					
Oc1ccccc1Cl	inactive	inactive	inactive	inactive	inactive	inactive	inactive	inactive	inactive	inactive								
CC(C)(C)OOC(C)(C)CCC(C)(C)OOC(C)(C)C	inactive	inactive	inactive	inactive	inactive	inactive	inactive	inactive	inactive	inactive								
CC(O)CCO (stereo not given)	inactive	inactive	inactive	inactive	inactive	inactive	inactive	inactive	inactive	inactive								
